Screening results as filed in PubChem.
Most compounds without a hit are left out; they make up all but 6.1% or so of the library.
D1 antag = Antagonist of Human D 1 Dopamine Receptor: qHTS; HEK293 TREx D1 cells, calcium flux, dopamine EC80; active compounds read low; activity change, negative = inhibition, % at 10 µM; 3.2% of 360,000 active; AID 504652, 2011; in the data active = activity change below about -30%
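After overnight tetracycline induction at 30 C, force-coupled D1 HEK293 cells took up a no-wash calcium dye at room temperature. Compounds were added and monitored 180 s, and the response to EC80 dopamine was then recorded.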
D1 PAM = Potentiators of Human D1 Dopamine Receptor: qHTS. D(1A) dopamine receptor (Homo sapiens), P21728. HEK293 TREx D1 cells, calcium flux, dopamine EC20 potentiation. potentiation, % at 10 µM. 0.036% of 360,000 active; in the data active = potentiation above about 30%
DRD3 agonist = qHTS of D3 Dopamine Receptor Agonist: qHTS | D(3) dopamine receptor (Homo sapiens), P35462 | max activation, % | 0.58% of 410,000 active | D3R DiscoveRx beta-arrestin cells, luminescence, 90 min; in the data active = max activation above about 30%
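Cells at 1500/well, incubated overnight, then treated with pinned compounds (dopamine as control) for 90 min at 37 degrees C. DiscoveRx reagent added for 30 - 60 minutes at room temperature; luminescence read.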
ERG Ets-DNA blk = qHTS for Small Molecule Inhibitors of the ERG Ets/DNA interaction | Transcriptional regulator ERG (Homo sapiens), P11308 | fluorescence polarization, His-ERG Ets domain / labelled DNA | Potency, µM (series often up to 76.9 µM), hits mostly inhibitors | 0.028% of 370,000 active; active = well fitted inhibition curve with a large enough effect in the polarisation, with a control signal flat; inconclusive = small, poorly fitted or top-dose-only effect, or effect the other way, or a change in a side signal; inactive = no such curve, though single readings can be large or run the other way; the % refers to the polarisation;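 also: polarization taken with two DNA probes labelled with fluorescein and Texas red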
Target sequence (P11308 whole entry, looked up, the tested form may be a part): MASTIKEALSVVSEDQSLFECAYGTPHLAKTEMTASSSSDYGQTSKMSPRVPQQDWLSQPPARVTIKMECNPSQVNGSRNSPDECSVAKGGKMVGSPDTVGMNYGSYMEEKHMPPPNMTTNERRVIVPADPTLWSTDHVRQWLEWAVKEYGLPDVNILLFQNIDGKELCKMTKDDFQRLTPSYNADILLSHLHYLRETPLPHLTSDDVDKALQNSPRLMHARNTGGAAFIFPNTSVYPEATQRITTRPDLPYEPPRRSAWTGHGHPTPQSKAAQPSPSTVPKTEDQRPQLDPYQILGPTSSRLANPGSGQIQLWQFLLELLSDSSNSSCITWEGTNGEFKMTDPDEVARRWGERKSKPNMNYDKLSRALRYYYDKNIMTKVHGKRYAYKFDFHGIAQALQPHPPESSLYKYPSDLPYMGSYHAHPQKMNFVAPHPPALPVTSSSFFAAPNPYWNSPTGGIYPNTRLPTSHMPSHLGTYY
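His-tagged ERG Ets domain (1 uM in the protein solution; 300mM KCl, 50mM Tris-HCl, 1mM EDTA, 1mM DTT, pH 7.5) received compound, then a probe mix of 5 nM fluorescein-DNA and 100nM Texas-615-DNA. Fluorescence polarization was read for both dyes.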
D1 ag = Allosteric Agonists of the Human D1 Dopamine Receptor: qHTS. HEK293 T-REx D1 cells, calcium flux, agonist mode. activation, % at 2 µM. 1% of 360,000 active; in the data active = activation above about 30%
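Inducible HEK293 T-REx D1 cells, force-coupled to calcium signalling, were plated at 4000 cells/well with tetracycline and held overnight at 30 C. After no-wash calcium dye loading, compound-evoked calcium rise over 180 s flagged agonists.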
D3 antag = qHTS of D3 Dopamine Receptor Antagonist: qHTS. D(3) dopamine receptor (Homo sapiens), P35462. D3R cells, DiscoveRx beta-arrestin luminescence, antagonist mode; active compounds read low. max response, negative = inhibition, %. 2.5% of 360,000 active. AID 652054, 2013; in the data active = max response below about -50%; inconclusive = no clear call, values can overlap the other calls
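Cells plated overnight at 1500 cells/well, then exposed to library compounds with dopamine controls for 90 minutes at 37 degrees C. DiscoveRx reagent added for 30–60 minutes at room temperature; luminescence read, quantitative HTS format.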
A number is an active result; - = inactive; ? = inconclusive; . = no result given.

SMILES | D1 antag | D1 PAM | DRD3 agonist | ERG Ets-DNA blk | D1 ag | D3 antag
O=C(NC1CCCCC1)c1cc2ccccc2cc1O | - | - | - | - | - | -
CN1CCC(=C2c3ccccc3C(O)c3ccccc32)CC1 (stereo not drawn) | -79 | - | - | - | - | -80
N#C/C(=C(/O)C(Cl)c1ccccc1)c1nc2ccccc2s1 (stereo not drawn) | - | - | - | - | - | ?
Cc1ccc(CN2C3CCCC2CC(NC(=O)c2ccc(F)cc2)C3)cc1 (stereo not drawn) | -44.8 | - | - | - | - | -88.2
CCCCNC(=O)Nc1nnc(SCC(=O)OCC)s1 | - | - | - | - | - | -
COc1ccc(Cl)cc1N1C(=O)[C@@H]2C(c3cccc(OC)c3OC)=NO[C@@H]2C1=O | - | - | - | - | - | -
COc1ccc([C@H]2CC(=O)C=C(c3ccc(-c4ccccc4)cc3)C2)cc1OC | - | - | - | - | - | -
O=S(=O)(c1ccc(Cl)cc1)c1nc(-c2ccccc2F)oc1NCCCN1CCOCC1 | - | - | - | - | - | -60
O=C(NCCN1CCOCC1)c1cc2sccc2n1Cc1ccc(F)cc1 | - | - | - | - | - | -97
CC(C)NC(=O)NC(=O)CSc1nnc(COc2ccccc2F)n1C(C)C1CC2CCC1C2 (stereo not drawn) | - | - | - | - | - | -
CC(C)(C)Cc1c(-c2ccc(Cl)cc2)nc2c(Cl)cc(C(F)(F)F)cn12 | . | . | 37.4 | . | . | -
CCN(CC)S(=O)(=O)c1ccc2c(c1)c(=O)c(C(=O)NCc1ccccc1OC)cn2C | - | - | - | - | - | .
O=C(O)c1ccccc1NS(=O)(=O)c1ccc2c(c1)OCCO2 | - | - | - | - | - | -
CC1(C)Cc2ccccc2-c2nnc(-c3ccco3)n21 | - | - | - | - | - | -52
NC1=NC(=Nc2ccc(S(=O)(=O)N3CCOCC3)cc2)c2ccccc21 | -33 | - | - | - | - | -
O=C(CCS(=O)(=O)c1ccccc1)N1CCN(c2ccccc2F)CC1 | - | - | - | - | - | -
CCOC(=O)C1(C)CCCN(C(=O)c2ccccc2)C1 (stereo not drawn) | . | . | - | . | . | -61
Brc1ccccc1OCCCCCN1CCOCC1 | - | - | - | - | - | ?
Cc1cccc(NC(=O)COc2cccc3c2CCN(C)C3=O)c1 | - | - | - | - | - | -
COc1cc2[nH]c(C(=O)N3CCN(C)CC3)cc2c(OC)c1OC | - | - | - | - | - | -
CCOCCCNC(=O)c1cn(CC)c2ccc(S(=O)(=O)N3CCC(C)CC3)cc2c1=O | -34 | - | - | - | - | -
O=C(c1ccc2ccccc2c1)c1cccc(F)c1C(=O)O | . | . | - | . | . | -
COCCNC(=O)c1cccc2c1C(=O)c1ccc(N3CCOCC3)cc1S2(=O)=O | . | . | - | - | . | -
Cc1ccsc1CN(C)C(=O)CCc1nnc(COc2ccccc2)o1 | - | - | - | - | - | -
Cc1ccc(C)c(S(=O)(=O)NCc2ccc(C(=O)N3CCN(C)CC3)cc2)c1 | -32 | - | - | - | - | -
SMILES | D1 antag | D1 PAM | DRD3 agonist | ERG Ets-DNA blk | D1 ag | D3 antag
Cc1cccc(C)c1C(=NCCCN(C)C)c1ccccc1 | - | - | - | - | - | -78
CC(NC(=O)/C(C#N)=C/c1ccc([N+](=O)[O-])o1)c1ccccc1 (stereo not drawn) | - | - | - | - | - | -96.0
Cc1cc(C)nc(N/N=C/C2=C(O)CC(c3ccc(F)cc3)CC2=O)n1 (stereo not drawn) | - | - | - | - | - | -121.4
COc1ccc(S(=O)(=O)n2ccc(-c3ccc4c(c3)CCC(C)(C)O4)n2)cc1 | - | - | - | - | - | -
CC(C)[C@H](NS(=O)(=O)c1ccc2c(c1)OCCO2)C(=O)OCC(=O)Nc1cccc(Cl)c1Cl | -31 | - | - | - | - | -
COC(=O)[C@H](C)NC(=O)Nc1cccc(Br)c1 | - | - | 84 | - | - | -
COc1ccc(C2C(C(=O)c3cccs3)=C(O)C(=O)N2c2nnc(C)s2)cc1OC (stereo not drawn) | - | - | - | . | 77 | -
CCC(=O)NCCCOc1ccccc1 | - | - | - | . | - | -
COc1cc(OC)c(OC)cc1CNC(=O)c1cc(S(=O)(=O)N2CCOCC2)ccc1F | - | - | - | - | - | -
O=C1CC(N2CCOCC2)C(=O)N1c1ccc2c(c1)OCO2 (stereo not drawn) | - | - | - | - | - | -
COCCn1nnnc1C(c1ccccc1)N1CCN(C(=O)c2ccco2)CC1 (stereo not drawn) | - | - | - | - | - | -
N#Cc1c(-c2ccccc2)cc(-c2ccc(O)cc2)nc1N | -42 | - | - | - | - | -
COc1cc2ncc3c(-c4ccccc4)nn(-c4ccc(C)cc4)c3c2cc1OC | - | - | - | - | - | .
CCc1cccc(NC(=O)Cn2nc(C)c3sc4ccccc4c3c2=O)c1 | -42.3 | - | - | - | - | .
O=C(COC(=O)c1cccc(C(F)(F)F)c1)NCc1ccccc1 | - | - | - | - | - | -
FC(F)(F)c1cccc(CNC2c3ccccc3-c3ccccc32)c1 | - | - | - | - | - | -
O=S(=O)(c1ccc(Cl)cc1)N(Cc1ccccn1)Cc1ccccn1 | - | - | - | - | - | -
Fc1ccccc1OCCCCN1CCCCC1 | - | - | - | - | - | -81
COc1ccccc1CNCc1cc(Br)ccc1OC | - | - | - | - | 37 | -
O=C(Nc1nnc(C2=COCCO2)o1)C1CCCCC1 | - | . | - | - | - | -
COC(=O)N/N=C(\C)c1ccc2ccccc2c1OC(F)F | - | - | - | - | - | -
CCC(C)NC(=O)C1CCC(CNS(=O)(=O)c2ccc3c(c2)CC(C)N3C(=O)C2CC2)CC1 (stereo not drawn) | - | - | - | - | - | -
CCSc1nnc(C)n1-c1ccc(C(=O)O)cc1 | - | - | - | - | - | -56
C[C@@H]1CN([C@H](C)CO)C(=O)CCCn2nncc2CO[C@H]1CN(C)C(=O)Nc1ccnc(N2CCOCC2)c1 | . | . | - | . | . | -
CC(CN1CCN(CC(C)C(=O)c2ccccc2)CC1)C(=O)c1ccccc1 (stereo not drawn) | . | . | - | - | . | -59
CC(C)C[C@@H](CSc1ccc(Br)cc1)N1CCN(C)CCC1=O | - | - | - | - | - | -
